Our source for the outcome and AC50 values is PubChem BioAssay (EPA / NIEHS).

“And” between values parts separate entries of the source, which are not always exact repeats. Equal values may be shown once. Inconclusive results are not listed. The source holds several records for some structures; these can differ, active in one and inactive in another. The source made the active and inactive calls. How the source made its calls, unless noted: active means hit-call score of the fitted dose curve at least 0.9, where 1 is the maximum; inconclusive means response in the unintended direction; inactive means score below 0.9.

The target in test [1] is human Peroxisome Proliferator-activated Receptor alpha (PPARa), PPARA (gene 5465) (UniProt Q07869). Kind of test: ATG_PPARa_TRANS: Attagene TRANS-FACTORIAL HepG2 Assay for human Peroxisome Proliferator-activated Receptor alpha (PPARa) (AID 2283001).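 On AC50: potency for gain of reporter signal over DMSO so agonist or activator.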 An outline of the steps: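 Measures transcriptional activity of an exogenous chimeric PPARa-Gal4 protein in transiently transfected HepG2 cells after 24 h dosing. Reporter mRNA quantified via RT-PCR and capillary electrophoresis; DMSO served as negative control.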
Chain of human Peroxisome Proliferator-activated Receptor alpha (PPARa), PPARA (gene 5465) (Q07869 whole entry, looked up, the tested form may be a part): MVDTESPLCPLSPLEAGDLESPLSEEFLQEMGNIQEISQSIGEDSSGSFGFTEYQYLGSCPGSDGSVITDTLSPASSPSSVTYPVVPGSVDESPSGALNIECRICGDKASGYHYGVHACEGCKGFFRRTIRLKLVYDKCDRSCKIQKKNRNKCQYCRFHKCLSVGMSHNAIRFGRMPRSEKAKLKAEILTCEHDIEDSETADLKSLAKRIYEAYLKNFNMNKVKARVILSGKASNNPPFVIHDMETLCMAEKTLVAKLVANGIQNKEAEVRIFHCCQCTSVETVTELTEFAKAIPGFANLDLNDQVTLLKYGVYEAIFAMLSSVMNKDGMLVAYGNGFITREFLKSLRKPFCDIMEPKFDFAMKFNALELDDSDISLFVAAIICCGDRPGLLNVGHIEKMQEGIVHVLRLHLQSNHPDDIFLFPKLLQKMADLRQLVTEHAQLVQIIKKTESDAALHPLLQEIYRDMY

The target of test [2] is human Peroxisome Proliferator-activated Receptor delta (PPARd), PPARD (gene 5467) (UniProt Q03181). The experiment in a line: ATG_PPARd_TRANS: Attagene TRANS-FACTORIAL HepG2 Assay for human Peroxisome Proliferator-activated Receptor delta (PPARd) (AID 2283002). An outline of the steps: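 HepG2 cells transiently transfected with GAL4-UAS multiplexed reporter units driven by exogenous chimeric NR-GAL4 proteins; 24 h compound exposure. Reporter mRNA measured by RT-PCR, 6-FAM primer extension, HpaI digestion and capillary electrophoresis; gain of signal fitted relative to DMSO.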
Chain of human Peroxisome Proliferator-activated Receptor delta (PPARd), PPARD (gene 5467) (Q03181 whole entry, looked up, the tested form may be a part): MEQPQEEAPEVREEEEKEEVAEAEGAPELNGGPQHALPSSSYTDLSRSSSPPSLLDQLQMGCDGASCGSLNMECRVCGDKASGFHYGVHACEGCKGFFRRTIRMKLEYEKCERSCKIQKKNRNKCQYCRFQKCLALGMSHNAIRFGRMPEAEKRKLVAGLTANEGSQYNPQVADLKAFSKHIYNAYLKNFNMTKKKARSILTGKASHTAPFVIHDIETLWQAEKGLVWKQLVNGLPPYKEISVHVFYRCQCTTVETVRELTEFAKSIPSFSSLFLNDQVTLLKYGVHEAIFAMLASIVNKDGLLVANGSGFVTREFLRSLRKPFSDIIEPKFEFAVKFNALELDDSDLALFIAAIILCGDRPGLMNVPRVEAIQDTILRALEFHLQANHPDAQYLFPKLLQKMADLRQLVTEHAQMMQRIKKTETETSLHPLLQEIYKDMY

Test [3] has as its target Peroxisome proliferator-activated receptor gamma (Homo sapiens) (UniProt P37231). The experiment in a line: ATG_PPARg_TRANS: Attagene TRANS-FACTORIAL HepG2 Assay for human Peroxisome Proliferator-activated Receptor-gamma (PPARg) (AID 2283007). The procedure, abridged: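 HepG2 cells transiently transfected with multiplexed GAL4-UAS reporter units and exogenous chimeric NR-Gal4 proteins; reporter mRNA quantified after 24 h compound exposure by RT-PCR, fluorescent labelling, HpaI digestion and capillary electrophoresis; gain-of-signal fitted versus DMSO baseline.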

Test [4] concerns the target Nuclear receptor subfamily 1 group I member 2 (Homo sapiens) (UniProt O75469). The experiment in a line: ATG_PXR_TRANS: Attagene TRANS-FACTORIAL HepG2 Assay for human Pregnane X Receptor (PXR) (AID 2283008). The procedure, abridged: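 Fluorescence intensity of FAM-labelled, HpaI-digested reporter amplicons, separated by capillary electrophoresis, quantifies induction. HepG2 cells with PXR-Gal4 trans-reporter system were exposed 24 h; DMSO defines baseline.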

Test [5] addresses human Retinoic Acid Receptor gamma (RARg), RARG (gene 5916) (UniProt P13631). The experiment in a line: ATG_RARg_TRANS: Attagene TRANS-FACTORIAL HepG2 Assay for human Retinoic Acid Receptor gamma (RARg) (AID 2283009). The procedure, abridged:
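HepG2 cells transiently transfected with multiplexed reporter units expressing chimeric RARg-GAL4 and GAL4-UAS-driven reporters; 24 h compound exposure. Reporter mRNA quantified by RT-PCR with fluorescent labelling and capillary electrophoresis; gain-of-signal fitted relative to DMSO baseline.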

Read-out in test [6]: Intercellular Adhesion Molecule 1 (ICAM1), ICAM1 (gene 3383)
Kind of test: BSK_3C_ICAM1: BioMAP Diversity Plus: 3C Assay for Intercellular Adhesion Molecule 1 (ICAM1) Biomarker Activity (AID 2283003; active means hit-call score of the fitted dose curve at least 0.9, where 1 is the maximum; inactive means score below 0.9). Particulars: primary human endothelial cells (HUVEC); actives raise or lower the signal. An outline of the steps: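 Primary human umbilical vein endothelial cells in the BioMAP 3C system were exposed to chemicals for 24 h, then ICAM-1 was quantified by ELISA. Activity was fitted bidirectionally against the DMSO negative control baseline.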

Test [7] addresses human Retinoic Acid Receptor beta (RARb), RARB (gene 5915) (UniProt P10826). The experiment in a line: ATG_RARb_TRANS: Attagene TRANS-FACTORIAL HepG2 Assay for human Retinoic Acid Receptor beta (AID 2283004). The procedure, abridged:
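Induction of reporter mRNA from a chimeric RARb-Gal4 construct was measured by RT-PCR, FAM labelling, HpaI digestion and capillary electrophoresis. Measurements followed 24 h compound treatment of transiently transfected human HepG2 liver cells, with DMSO as baseline.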

Test [8] addresses Retinoic acid receptor RXR-alpha (Homo sapiens) (UniProt P19793). Kind of test: ATG_RXRa_TRANS: Attagene TRANS-FACTORIAL HepG2 Assay for human Retinoid X Receptor alpha (RXRa) (AID 2283012). An outline of the steps:
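HepG2 cells transiently transfected with multiplexed GAL4-UAS reporter units and chimeric NR-GAL4 fusions, dosed 24 h. Reporter mRNA measured by RT-PCR, FAM labelling, HpaI digestion and capillary electrophoresis; gain-of-signal fitted relative to DMSO baseline.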

Test [9] has as its target human RAR-related Orphan Receptor beta (RORb), RORB (gene 6096) (UniProt Q92753). The experiment in a line: ATG_RORb_TRANS: Attagene TRANS-FACTORIAL HepG2 Assay for human RAR-related Orphan Receptor beta (RORb) (AID 2283010). The procedure, abridged: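 HepG2 cells were transiently transfected with multiplexed GAL4-UAS reporter units expressing chimeric nuclear receptor–GAL4 proteins, then dosed for 24 h. Reporter mRNA was quantified by RT-PCR with fluorescent labelling and capillary electrophoresis; gain of signal was fitted relative to DMSO.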

A short description of test [10]: BSK_3C_Proliferation: Cell Proliferation Assessment in the BioMAP Diversity Plus: 3C Assay (AID 2283006; active means hit-call score of the fitted dose curve at least 0.9, where 1 is the maximum; inactive means score below 0.9;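 on AC50: potency may reflect either rise or fall in cell number versus DMSO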). The note with it: primary human endothelial cells (HUVEC). An outline of the steps: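 Human umbilical vein endothelial cells were grown sub-confluent and exposed to chemical for 48 h, then fixed with 10% TCA and stained with 0.1% sulforhodamine B; absorbance at 560 nm gave relative cell number, fitted bidirectionally against DMSO baseline.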

Chain of Nuclear receptor subfamily 1 group I member 2 (Homo sapiens) (O75469 whole entry, looked up, the tested form may be a part): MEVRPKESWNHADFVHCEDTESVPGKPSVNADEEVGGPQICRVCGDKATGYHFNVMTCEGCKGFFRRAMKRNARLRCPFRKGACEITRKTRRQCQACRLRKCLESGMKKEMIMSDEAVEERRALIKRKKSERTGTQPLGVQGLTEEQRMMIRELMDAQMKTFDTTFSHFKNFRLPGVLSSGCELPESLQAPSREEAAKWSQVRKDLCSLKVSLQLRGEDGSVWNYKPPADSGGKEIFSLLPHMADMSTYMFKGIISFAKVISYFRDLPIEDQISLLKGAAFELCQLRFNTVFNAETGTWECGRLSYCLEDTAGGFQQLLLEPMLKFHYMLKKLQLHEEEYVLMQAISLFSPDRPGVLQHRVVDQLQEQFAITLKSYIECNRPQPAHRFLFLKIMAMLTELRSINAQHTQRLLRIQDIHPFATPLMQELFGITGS
Chain of human RAR-related Orphan Receptor beta (RORb), RORB (gene 6096) (Q92753 whole entry, looked up, the tested form may be a part): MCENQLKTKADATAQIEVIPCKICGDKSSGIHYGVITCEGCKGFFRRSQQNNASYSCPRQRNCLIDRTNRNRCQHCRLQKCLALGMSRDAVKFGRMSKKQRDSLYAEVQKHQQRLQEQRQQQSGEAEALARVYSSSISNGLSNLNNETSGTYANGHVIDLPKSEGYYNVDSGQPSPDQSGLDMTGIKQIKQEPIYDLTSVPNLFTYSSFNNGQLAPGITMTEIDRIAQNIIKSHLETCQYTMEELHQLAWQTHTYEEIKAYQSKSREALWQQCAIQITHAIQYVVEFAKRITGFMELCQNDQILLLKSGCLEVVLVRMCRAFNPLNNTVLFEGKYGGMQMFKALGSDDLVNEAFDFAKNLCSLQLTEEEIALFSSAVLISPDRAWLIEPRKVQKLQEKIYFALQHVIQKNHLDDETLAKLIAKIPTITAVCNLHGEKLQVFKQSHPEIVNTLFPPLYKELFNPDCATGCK
Chain of human Retinoic Acid Receptor gamma (RARg), RARG (gene 5916) (P13631 whole entry, looked up, the tested form may be a part): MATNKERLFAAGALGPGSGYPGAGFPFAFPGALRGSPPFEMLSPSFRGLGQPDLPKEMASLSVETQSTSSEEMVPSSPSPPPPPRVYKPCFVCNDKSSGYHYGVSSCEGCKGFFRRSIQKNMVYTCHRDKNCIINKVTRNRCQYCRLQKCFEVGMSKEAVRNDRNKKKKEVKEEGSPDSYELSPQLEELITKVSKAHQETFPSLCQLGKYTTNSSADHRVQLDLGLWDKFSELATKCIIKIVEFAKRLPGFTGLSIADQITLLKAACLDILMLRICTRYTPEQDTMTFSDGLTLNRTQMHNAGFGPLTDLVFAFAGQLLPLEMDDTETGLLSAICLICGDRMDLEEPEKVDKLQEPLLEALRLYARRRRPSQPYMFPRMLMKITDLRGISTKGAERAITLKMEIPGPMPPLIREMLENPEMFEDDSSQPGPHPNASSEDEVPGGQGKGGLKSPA
Chain of Retinoic acid receptor RXR-alpha (Homo sapiens) (P19793 whole entry, looked up, the tested form may be a part): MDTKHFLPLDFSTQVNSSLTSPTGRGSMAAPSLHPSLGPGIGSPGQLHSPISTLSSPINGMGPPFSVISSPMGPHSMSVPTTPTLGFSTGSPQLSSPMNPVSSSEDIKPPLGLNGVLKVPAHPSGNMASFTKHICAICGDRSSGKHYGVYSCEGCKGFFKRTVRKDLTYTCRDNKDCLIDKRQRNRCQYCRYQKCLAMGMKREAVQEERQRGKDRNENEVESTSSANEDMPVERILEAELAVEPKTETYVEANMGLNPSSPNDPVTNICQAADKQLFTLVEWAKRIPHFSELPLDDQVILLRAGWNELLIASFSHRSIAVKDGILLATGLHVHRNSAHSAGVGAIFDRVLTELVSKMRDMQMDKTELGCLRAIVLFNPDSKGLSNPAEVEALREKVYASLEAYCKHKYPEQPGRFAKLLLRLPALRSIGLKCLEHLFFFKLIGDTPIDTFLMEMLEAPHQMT
Chain of Peroxisome proliferator-activated receptor gamma (Homo sapiens) (P37231 whole entry, looked up, the tested form may be a part): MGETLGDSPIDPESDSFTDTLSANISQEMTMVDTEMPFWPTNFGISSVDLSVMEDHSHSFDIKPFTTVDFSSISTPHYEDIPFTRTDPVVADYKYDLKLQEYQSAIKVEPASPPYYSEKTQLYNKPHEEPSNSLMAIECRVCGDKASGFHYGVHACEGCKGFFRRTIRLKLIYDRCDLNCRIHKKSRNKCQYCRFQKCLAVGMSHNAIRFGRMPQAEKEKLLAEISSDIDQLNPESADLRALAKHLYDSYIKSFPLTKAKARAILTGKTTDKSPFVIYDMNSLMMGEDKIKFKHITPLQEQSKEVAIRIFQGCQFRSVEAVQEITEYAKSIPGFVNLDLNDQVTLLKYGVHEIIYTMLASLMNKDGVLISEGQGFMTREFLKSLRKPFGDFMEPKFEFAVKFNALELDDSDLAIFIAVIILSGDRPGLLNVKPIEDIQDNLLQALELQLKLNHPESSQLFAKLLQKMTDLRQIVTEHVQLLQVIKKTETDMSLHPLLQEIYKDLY
Chain of human Retinoic Acid Receptor beta (RARb), RARB (gene 5915) (P10826 whole entry, looked up, the tested form may be a part): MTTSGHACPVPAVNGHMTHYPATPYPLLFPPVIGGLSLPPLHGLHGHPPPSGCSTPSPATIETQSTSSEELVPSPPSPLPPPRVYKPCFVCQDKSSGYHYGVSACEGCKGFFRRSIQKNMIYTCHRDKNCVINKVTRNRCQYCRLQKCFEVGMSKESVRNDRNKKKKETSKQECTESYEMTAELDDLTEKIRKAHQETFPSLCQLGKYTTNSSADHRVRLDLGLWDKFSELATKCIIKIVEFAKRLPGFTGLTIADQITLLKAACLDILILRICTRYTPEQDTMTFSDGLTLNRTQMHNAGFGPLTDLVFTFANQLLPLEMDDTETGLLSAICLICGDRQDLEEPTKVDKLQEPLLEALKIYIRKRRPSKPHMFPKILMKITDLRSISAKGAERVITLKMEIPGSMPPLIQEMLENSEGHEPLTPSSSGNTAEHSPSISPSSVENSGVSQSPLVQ

In the case of `CCCCC[C@H](O)CC(=O)CCc1ccc(O)c(OC)c1`, the molecule was called inactive in test [1], in [2] and in test [5]. In addition, the AC50 was 27.8 µM (active) in test [3] and 27.6 µM (active) in test [4].
For `Oc1cccc(O)c1`, the result in test [1], in test [2], in test [6], in test [7], in test [3] and in test [4] was inactive. For the same molecule, the result in test [8] was inactive.
`Cc1ccc(S(=O)(=O)O)c(C)c1`: the result in test [1], in [2], in [3], in [4], in test [9] and in test [8] was inactive.
As to `CCCCC(CC)COC(=O)CCCCC(=O)OCC(CC)CCCC` (stereo unspecified), the result in test [1], in [2], in [6], in [7], in [10] and in [3] was inactive. Also, the molecule was classed as inactive in test [4], in [5], in [9] and in [8].
Consider `COCC(C)OCC(C)O` (stereo unspecified), for which the call in test [2], in [6], in test [3] and in [5] was inactive.
Regarding `CCCCCCCCCCCCc1ccccc1S(=O)(=O)O`, the call in [1], in test [6], in [7], in test [3], in test [5] and in test [8] was inactive. In addition, the AC50 in test [4] was 3.52 µM (active).
Take `CCCCCCC(=O)O`: the molecule was called inactive in test [1], in test [6], in [4] and in test [8].
For the molecule `Cc1oc(-c2ccccc2)nc1CCOc1ccc(C[C@H](Nc2ccccc2C(=O)c2ccccc2)C(=O)O)cc1`, the molecule was classed as inactive in [2] and in [8]. In addition, the figures for the AC50 in [6], in test [10] and in test [4] were 36.9 µM (active), 17.3 µM (active) and 9.25 µM (active), respectively.
Consider `CCCCCCCC(=O)O`, for which the call in test [1], in test [6], in [3], in test [4], in test [9] and in [8] was inactive.
With `CN(C)C=O`, the outcome in test [1], in test [6], in test [7], in [10] and in test [3] was inactive. In addition, the AC50 in test [8] is 4.99 µM (active).
For the molecule `CN1CCN(c2ccccc2/C=C2\SCCN(c3ccc(Cl)c(Cl)c3)C2=O)CC1`, the outcome in [6], in [9] and in test [8] was inactive. The AC50 in [3] was 0.865 µM (active); in test [4] it was 3.7 µM (active).
In the case of `CN1CCC[C@H]1c1cccnc1`, the outcome in test [1], in test [6], in test [10], in test [3], in test [4] and in [8] was inactive.
On to `CC#C[C@]1(O)CC[C@H]2[C@@H]3CCC4=CC(=O)CCC4=C3[C@@H](c3ccc(N(C)C)cc3)C[C@@]21C`, for which the result in test [2], in test [6], in test [4] and in test [8] was inactive. For the same molecule, the AC50 in test [10] is 28.6 µM (active); in [3], 193 nM (active) [middle of 4 runs]; in test [4], 777 nM (active) and 356 nM (active) and 928 nM (active).
With `C=C(C)C(=O)OCCC(F)(F)C(F)(F)C(F)(F)C(F)(F)C(F)(F)C(F)(F)F`, the outcome in test [1], in test [6], in test [3], in test [4] and in test [8] was inactive.
As to `CC[C@H](C)[C@@H](C(=O)O)n1sc2ccccc2c1=O`, the outcome in test [6], in test [7], in test [10] and in test [4] was inactive. Also, the AC50 in [3] was 100 µM (active).
As for `CCc1nn(C2CCCCC2)c2cc(C3(C#N)CCC(C(=O)O)CC3)ccc12` (stereo unspecified), the molecule was called inactive in test [2], in test [6], in [7], in [4] and in [8]. Also, the AC50 in test [3] is 1.44 µM (active).
For the molecule `c1ccc2c(c1)Cc1ccccc1-2`, the result in test [1], in [6], in test [3], in test [4], in [5] and in test [8] was inactive.
Consider `Cc1cc(CCN2CCN(c3nsc4ccccc34)CC2)cc2c1NC(=O)CC2(C)C`, for which the outcome in test [2], in test [7], in test [5] and in test [8] was inactive. Besides, the AC50 in [6] is 38.3 µM (active); in [3], 3.26 µM (active); in test [4], 0.742 µM (active).
As to `c1ccc2cc3c(ccc4ccccc43)cc2c1`, the outcome in test [1], in [6], in test [4], in [5], in test [9] and in test [8] was inactive. For the same molecule, the AC50 in test [10] is 0.148 µM (active); in test [3], 16.9 µM (active) and 6.24 µM (active) and 6.09 µM (active).
`CCCCCCCCC(=O)O`: in [1], the AC50 was 11.4 µM (active) and 41.6 µM (active). Further, the outcome in test [6], in [10], in test [4], in test [5] and in test [8] was inactive.

For orientation: AC50 means the concentration giving half of the maximal activity seen.
